Measurements reported in PubChem BioAssay.

What follows are compounds tested on Human papillomavirus type 1a protein E7 (residues 44-93) (assay: HPV1a E7 fragment binders on microarrays, primary screen, biochemical, small-molecule microarray, residues 44-93, 635 nm fluorescence (AID 1108;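 further: E7 fragment applied at 1 µg/mL in TBST for 1 h at 4 C; score combines spot fluorescence with its signal to noise ratio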)). Details: small-molecule microarray binding, fluorescence 635 nm; higher = more signal.
For CC[C@H]1C2=C3C(CC[C@H]4C(OCc5ccc(F)cc5C(F)(F)F)OC[C@](C)([C@@H]34)N(C(=O)OC(C)(C)C)C2)C(COC(C)=O)C1COC(C)=O (stereo not given in full), the composite z-score was 1.35.
With [N-]=[N+]=NCc1ccccc1[C@H]1OC(c2ccc(OCCCO)cc2)=N[C@@]1(CCS(=O)(=O)c1ccccc1)C(=O)NCCN1CCOCC1 the composite z-score was 1.49.
For C=C(CCCC)/C(=C/C[C@@H](OC(C)=O)c1ccc(OCCO)cc1)c1cc(C(=O)OC)ccc1OC, the composite z-score was 0.722.
Work on O=C1C2C=CC(C(O)c3ccccn3)N(Nc3ccc([N+](=O)[O-])cc3)C2C(=O)N1c1ccccc1 (stereo not given) yielded a composite z-score of 0.0529.
With CCN1C(=O)C2CC(=O)C3C(CN(S(=O)(=O)c4ccc(C)cc4)C3c3ccc(C)cc3)C2C1=O (stereo not given) the composite z-score was -1.69.
COC(=O)C1=CC(CCCO)=CC(c2ccc(CN3CCCC3)cc2)N(C)C=C1C(=O)OC (stereo not given) gave a composite z-score of 1.3.
Work on CCOC(=O)C[C@H]1[C@H](OC(=O)c2cc3ccccc3oc2=O)[C@@H](NC(=O)c2ccc(-c3ccccc3)cc2)c2cc(OCCCO)ccc2N1C(=O)Cc1ccc(OC)cc1 yielded a composite z-score of 0.697.
Compound C=CCNC(=O)[C@H]1[C@@H]2C(=O)O[C@@H](c3ccccc3)[C@@H](c3ccccc3)N2[C@@H](c2ccc(OCCO)cc2)[C@]12C(=O)N(C(=O)OCCOC)c1ccc(C#CCNC(N)=O)cc12 has a composite z-score of 1.06.
Compound O=C1C[C@@](C(=O)NCC(F)(F)F)(c2ccc([N+](=O)[O-])cc2)[C@@H](c2ccc(CO)cc2I)N1CC12CC3CC(CC(C3)C1)C2 has a composite z-score of 1.31.
For COc1cc2c(cc1O)C(C)N(Cc1sc3ccccc3c1Cl)CC2 (stereo not given), the composite z-score was -1.91.
CCCCCCCCCCC(O)C1C=CC2C(=O)N(C)C(=O)C2N1Nc1ccccc1 (stereo not given) showed a composite z-score of 0.164.
Compound COC(=O)[C@@]1(Cc2ccccc2)[C@H]2c3cc(C(=O)N(C)C)n(Cc4ccc(Cl)c(C(F)(F)F)c4)c3C[C@H]2CN1C(=O)c1ccccc1 has a composite z-score of 1.37.
Compound COC(=O)[C@@]1(Cc2ccc(F)cc2)[C@H]2c3cc(C(=O)N4CCCC4)n(CCc4c[nH]c5cc(F)ccc45)c3C[C@H]2CN1C(=O)c1ccccc1 has a composite z-score of 1.41.
C=CCNC(=O)[C@@H]1[C@H]2C(=O)O[C@H](c3ccccc3)[C@H](c3ccccc3)N2[C@H](c2ccc(OCCO)cc2)[C@@]12C(=O)Nc1ccc(C#CC3=CCCCC3)cc12 gave a composite z-score of 0.0834.
In the case of C=CCOC(=O)[C@H]1[C@@H]2C(=O)O[C@@H](c3ccccc3)[C@@H](c3ccccc3)N2[C@@H](c2ccc(OCCOC(=O)[C@H]3C[C@H]4C(=O)NCC(=O)N4[C@H]3c3ccc(O)cc3)cc2)[C@]12C(=O)Nc1ccccc12, the composite z-score is reported as 1.44.
CO[C@H]1O[C@H](CO)[C@@H](OC(=O)Nc2cccc(F)c2)[C@H](OC(=O)c2cc3ccccc3[nH]2)[C@H]1OC(=O)c1cc2ccccc2[nH]1 was tested, and the composite z-score was 0.177.
O=C1O[C@@H](c2ccccc2)[C@@H](c2ccccc2)N2[C@@H](c3ccccc3OCCO)[C@]3(C(=O)Nc4ccc(C#CC5(O)CCCCCC5)cc43)[C@@H](C(=O)N3CCCCCCC3)[C@H]12 gave a composite z-score of 1.61.
In the case of CCCCCCc1nc(Cc2cc(OC)c(OC)c(OC)c2)c(C)c2c1[Si](C(C)C)(C(C)C)OC2, the composite z-score is reported as 0.495.
In the case of [N-]=[N+]=NCc1ccccc1[C@H]1OC(c2ccc(OCCCO)cc2)=N[C@@]1(CCS(=O)(=O)c1ccccc1)C(=O)O, the composite z-score is reported as 0.746.
With COc1ccc(NN2C(C(O)c3ccc(F)cc3)C=CC3C(=O)N(C4CCCCC4)C(=O)C32)cc1 (stereo not given) the composite z-score was 1.44.
CC1C2C(CCCO)=CC(C3C(=O)N(C)C(=O)C23)N1Cc1cccc(OC(F)(F)F)c1 (stereo not given) was tested, and the composite z-score was 1.47.
CCOC(=O)C1=C[C@@H](C(C)(C)C)N(S(=O)(=O)c2ccc(C)cc2)[C@H]1c1ccc(OC)cc1 was tested, and the composite z-score was 1.34.
In the case of Cc1ccc(N2C(=O)c3ccccc3[C@@H](C(=O)NCCN3CCOCC3)[C@@H]2c2ccc(CO)cc2)nc1, the composite z-score is reported as 0.113.
O=C(N1CCOCC1)[C@]1(CCS(=O)(=O)c2ccccc2)N=C(c2ccc(OCCCO)cc2)O[C@@H]1c1ccccc1 was tested, and the composite z-score was 0.794.
For C=CCC(OC(C)=O)[C@@H]1[C@@H](N(Cc2ccc(-c3ccccc3)cc2)C(=O)Cc2ccc(OC)cc2)c2cc(OCCCO)ccc2N1C(=O)Cc1ccc(OC)cc1 (stereo not given in full), the composite z-score was -0.37.
Work on C=C(COC)C(=O)CC[C@H](OC(C)=O)c1ccccc1OCCO yielded a composite z-score of 0.0337.
COc1cc(CO)cc(I)c1O[C@H]1C=C(C(=O)NCCO)C[C@@H](N(CCN2CCOCC2)C(=O)C2CCCO2)[C@@H]1O (stereo not given in full) showed a composite z-score of 0.35.
CC(C)(C)OC(=O)CC[C@@]1(C(N)=O)N=C(c2ccc(OCCCO)cc2)O[C@@H]1c1ccccc1CN=[N+]=[N-] gave a composite z-score of 1.35.
[N-]=[N+]=NCc1ccccc1[C@H]1OC(c2ccc(OCCCO)cc2)=N[C@@]1(Cc1ccccc1N=[N+]=[N-])C(=O)N1CCOCC1 was tested, and the composite z-score was 1.39.
CN(C)CCCCCCNC(=O)[C@@H]1C[C@@H]2C(=O)N[C@@H](CCCC[N+](C)(C)C)C(=O)N2[C@@H]1c1cccc(OCCO)c1 gave a composite z-score of -0.0272.
CCCCC(=C=CC[C@@H](O)c1ccccc1OCCO)C[C@@H](O)c1ccccn1 showed a composite z-score of 0.361.
With CC1C2C(CCCO)=CC(C3C(=O)N(C(N)=O)C(=O)C23)N1Cc1cccc(OC(F)(F)F)c1 (stereo not given) the composite z-score was 0.0396.
Compound C=CCC(OC(C)=O)[C@@H]1[C@@H](N(Cc2ccc(-c3ccccc3)cc2)C(=O)Cc2ccc(OC)cc2)c2cc(OCCCO)ccc2N1C(=O)c1ccc2ccccc2c1 (stereo not given in full) has a composite z-score of 0.242.
COc1cc(Cc2cc3c(c(-c4ccccc4)n2)[Si](C(C)C)(C(C)C)OC3)cc(OC)c1OC gave a composite z-score of -1.82.
Work on O=C1N(Cc2ccccc2)Cc2ccccc2C[C@@]12COC(c1ccc(OCCCO)cc1)=N2 yielded a composite z-score of 1.19.
